PubChem BioAssay AID1851 (National Center for Advancing Translational Sciences (NCATS), 2009)
Hit rate of the full screen: of about 16,000 compounds, about 5,100 (32%) were called active. About 25% were inconclusive and are not listed. This is one part of the list. Values without a mark were called inactive. Calls follow the shape of the dose curve; as a rule, active = well fitted curve in the direction sought with a large enough effect; inconclusive = small, poorly fitted or top-dose-only effect, or effect the other way; inactive = no such curve, though single readings can be large or run the other way.

target: Cytochrome P450 3A4 (Homo sapiens) (UniProt P08684); assay: Cytochrome panel assay with activity outcomes; settings: recombinant CYP, pro-luciferin dealkylation, luminescence, p450-cyp3a4; series mostly up to 57.1 µM
Sequence (P08684 whole entry, looked up): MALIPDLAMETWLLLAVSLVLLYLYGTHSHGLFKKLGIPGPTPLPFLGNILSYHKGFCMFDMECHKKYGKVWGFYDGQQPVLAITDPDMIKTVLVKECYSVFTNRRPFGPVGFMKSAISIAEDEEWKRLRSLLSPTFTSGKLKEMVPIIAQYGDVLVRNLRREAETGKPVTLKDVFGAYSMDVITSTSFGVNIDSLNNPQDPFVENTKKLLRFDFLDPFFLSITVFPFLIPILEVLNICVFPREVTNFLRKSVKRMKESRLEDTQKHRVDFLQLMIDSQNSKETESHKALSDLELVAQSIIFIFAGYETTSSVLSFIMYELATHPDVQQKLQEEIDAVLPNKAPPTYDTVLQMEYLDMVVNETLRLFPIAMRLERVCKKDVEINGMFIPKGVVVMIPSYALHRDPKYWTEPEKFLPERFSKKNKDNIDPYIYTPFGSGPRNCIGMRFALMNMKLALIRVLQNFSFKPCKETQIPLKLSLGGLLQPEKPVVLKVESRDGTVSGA
% is scaled to controls: 0 for no effect and ±100 for the full control effect.

Row | SMILES | activity, negative = inhibition | AC50
1 | OC[C@@H]1O[C@@H](n2cnc3c(NC4CCCC4)ncnc32)[C@H](O)[C@H]1O |  | inactive
2 | COC1=C(OC)C(=O)c2ccccc2C1=O |  | 20 µM (active)
3 | COC(=O)c1[nH]c2ccc(Br)cc2c1NC(=O)CN1CCCc2ccccc21 | -23.9% [at 2.29 µM] | 
4 | N#Cc1nc(-c2cccs2)oc1NCc1ccccc1 |  | 12.6 µM (active)
5 | CCCCCCCCCCCCC/C=C\[C@@H](O)[C@@H](N)CO |  | inactive
6 | Cc1[nH]c2c(C)cccc2c1CCNC(=O)c1ccc2c(c1[N+](=O)[O-])C(=O)c1ccccc1C2=O |  | 3.16 µM (active)
7 | CCOC(=O)C1=C(CSc2nc(-c3ccccc3)ccc2C#N)OC(N)=C(C#N)C1c1ccc(OC)cc1 (stereo not drawn) | -22.9% [at 2.29 µM] | 
8 | CCC(Sc1ncccc1C(=O)O)C(=O)N1CCOCC1 (stereo not drawn) |  | inactive
9 | CCC(C)(C)n1nnnc1C(C(C)C)N(CCCO)Cc1cc2cc(C)ccc2[nH]c1=O (stereo not drawn) |  | 2 µM (active)
10 | COc1ccc(OC)c(-c2cc(C(=O)O)c3cc4ccccc4cc3n2)c1 | 6% [at 11.4 µM] | 
11 | O=C1CN=C(Nc2ccccc2)N1Cc1cccs1 | -6.15% [at 2.29 µM] | 
12 | NC([N-]/N=C/c1ccccn1)=[S]=[Fe].O=S(=O)(O)O | -4.8% [at 11.4 µM] | 
13 | CCCNC(=O)c1cc2c(C(F)(F)F)nn(C)c2s1 | 19.2% [at 2.29 µM] | 
14 | CCN(CC)CCOc1ccc2nc(N(C)C)sc2c1 |  | inactive
15 | O=C(O)c1[nH]c2c([N+](=O)[O-])cc([N+](=O)[O-])cc2c1C(=O)O | 3.73% [at 11.4 µM] | 
16 | Cc1[nH]c2ccccc2c1/C=C(\C#N)C(=O)NC(C)c1ccccc1 (stereo not drawn) |  | 7.08 µM (active)
17 | CCOC(=O)c1c(-c2ccc(C)cc2)csc1NC(=O)C1CC=CCC1C(=O)O (stereo not drawn) | -2.99% [at 2.29 µM] | 
18 | O=C1CCCN1CC(O)CS(=O)(=O)c1ccccc1 (stereo not drawn) |  | inactive
19 | C[C@@H]1O[C@H](O[C@@H]2[C@@H](Oc3cc(O)c4c(c3)O[C@H](c3ccc(O)cc3)CC4=O)O[C@@H](CO)[C@@H](O)[C@H]2O)[C@@H](O)[C@H](O)[C@@H]1O | -18.6% [at 25.6 µM] | 
20 | COC(=O)N1CCC2(CC1)CN(C(=O)Nc1ccc(OC)cc1)C2 |  | inactive
21 | O=C(Cc1ccc(Br)cc1)OCC(=O)c1ccc2c(c1)OCCO2 | -3.84% [at 2.29 µM] | 
22 | O=C(c1cnccn1)N1CCC[C@@]2(CCN(c3ccccc3)C2)C1 |  | 7.94 µM (active)

Row | SMILES | activity, negative = inhibition | AC50
23 | COC(=O)Cc1c(C)nc2nc(NCc3ccccc3OC)[nH]n2c1=O |  | inactive
24 | COc1ccc(-n2c(=O)c(-c3cccs3)nc3cnc(N4CCNCC4)nc32)cc1 |  | 15.8 µM (active)
25 | C=CCSc1nnc(-c2cc3c(-c4ccccc4)nn(C)c3s2)n1C |  | 1.58 µM (active)
26 | CS(=O)(=O)N1CCC[C@@]2(CCN(c3ccccc3)C2)C1 |  | 12.6 µM (active)
27 | Oc1ccc(Cl)cc1Cc1cc(Cl)cc(Cc2cc(Cl)ccc2O)c1O | -24.4% [at 11.4 µM] | 
28 | CC1(C)N=C(N)N=C(N)N1c1cccc(OCc2cccc([N+](=O)[O-])c2)c1 | -3.23% [at 11.4 µM] | 
29 | CCCNC(=S)Nc1ccc(Br)cc1 |  | inactive
30 | O=C1N=C(N2CCOCC2)S/C1=C/c1cccs1 | -4.33% [at 2.29 µM] | 
31 | C=CCSc1nc2ccccc2c(=O)n1Cc1ccco1 | -25.8% [at 11.4 µM] | 
32 | COc1ccc(S(=O)(=O)N2CC3CCCN3c3ccc(C(F)(F)F)cc32)cc1 (stereo not drawn) |  | 1 µM (active)
33 | COc1ccccc1NC(=S)NC(=O)c1ccc(-c2ccc(Cl)cc2)o1 | -7.71% [at 2.29 µM] | 
34 | CCc1cccc2nc3c(c([Si](C)(C)C)c12)Cn1c-3cccc1=O |  | 12.6 µM (active)
35 | CCN=C(N)CSS(=O)(=O)O | -8.49% [at 11.4 µM] | 
36 | Cc1cccc(OCC(=O)N/N=C\C=C\c2ccc3c(c2)OCO3)c1C |  | 2.24 µM (active)
37 | Nc1c(S(=O)(=O)c2ccccc2)c2nc3ccccc3nc2n1Cc1ccco1 |  | 3.98 µM (active)
38 | CCOc1cc(CNCCCN2CCOCC2)cc(Br)c1OCC(=O)Nc1cccc(C(F)(F)F)c1 |  | 4.47 µM (active)
39 | C=CCc1ccccc1OC[C@H](O)CNC(C)C |  | inactive
40 | COCCNC(=O)COC(=O)/C=C/c1cnc2ccccc2n1 | -3.34% [at 2.29 µM] | 
41 | O=C1CCC(c2ccccc2)=NN1c1nc2ccccc2s1 | -23.1% [at 11.4 µM] | 
42 | COCCNc1ccnc(-c2cccc(NS(C)(=O)=O)c2)n1 |  | 25.1 µM (active)
43 | O=C(N/N=C\c1cn(-c2ccccc2)nc1-c1ccccc1)c1ccc2c(c1)OCO2 |  | 1.58 µM (active)
44 | O=[N+]([O-])c1ccc(Cl)c(-c2ccc(/C=N/c3c(-c4ccco4)nc4ccccn34)o2)c1 |  | inactive

Row | SMILES | activity, negative = inhibition | AC50
45 | COc1ccc(CNc2ncncc2-c2ccc3c(c2)OCO3)c(OC)c1 |  | 0.126 µM (active)
46 | Cc1cc(CNC(=O)[C@@H]2C[C@H]2[C@@H](NP(=O)(c2ccccc2)c2ccccc2)c2ccccc2)nn1C |  | 0.398 µM (active)
47 | O=c1c(-c2ccccc2)nc2cnc(N3CCOCC3)nc2n1C1CC1 |  | inactive
48 | O=S(=O)(c1ccc(Cl)cc1)c1cnc(-c2cccnc2)nc1-c1ccccc1 |  | 8.91 µM (active)
49 | COc1cccc(CSCC(=O)O)c1 | -5.22% [at 11.4 µM] | 
50 | NC(=O)CC(c1ccccc1)c1ccco1 (stereo not drawn) |  | inactive
51 | CCC(=O)NNc1cc(=O)c2c(=O)n(C)c(=O)n(C)c2[nH]1 | 1.3% [at 2.29 µM] | 
52 | CC1(C)Oc2ccc(C#N)cc2[C@H](N2CCCC2=O)[C@H]1O |  | inactive
53 | Nc1c(-c2ccccc2)cnn1-c1cccc([N+](=O)[O-])c1 |  | 14.1 µM (active)
54 | COc1ccccc1CNc1ncnc2ccc(-c3ccc(N(C)C)cc3)cc12 |  | 2 µM (active)
55 | CC(=O)c1cn(CCCCCCCCCCn2cc(C(C)=O)c(=O)[nH]c2=O)c(=O)[nH]c1=O | 2.06% [at 2.29 µM] | 
56 | Cc1cccn2c(=O)c3cc(C(=O)N4COCC4(C)C)n(C)c3nc12 |  | inactive
57 | CC(C)CCN1C(=O)c2ccc(-c3nc4ccccc4c(=O)o3)cc2C1=O | -5.78% [at 11.4 µM] | 
58 | COc1ccccc1CNc1ncncc1-c1ccccc1OC |  | 0.2 µM (active)
59 | Cc1ccc2c(C)nc(Nc3nc(CSc4nc5ccccc5[nH]4)cc(=O)[nH]3)nc2c1 |  | 2.82 µM (active)
60 | CCOC(=O)c1sc2nc3c(cc2c1N)COC(C)(CC)C3 (stereo not drawn) | 1.93% [at 11.4 µM] | 
61 | CC(=O)N1CCC2(CC1)CN(Cc1ccccc1)C2 |  | inactive
62 | CCOC(=O)c1cnc(N(C)C)nc1SC(=N)N | -4.2% [at 11.4 µM] | 
63 | COCCN1CN=C(Nc2nc3ccccc3s2)NC1 |  | inactive
64 | COc1ccc(S(=O)(=O)N2CCC(N3CCCCC3)CC2)cc1 |  | inactive
65 | C[C@@]1(CCOCc2ccccc2)NC(=O)NC1=O | -5.69% [at 11.4 µM] | 
66 | O=C(NCc1cccnc1)/C(=C/c1ccc(-c2cccc(Cl)c2)o1)S(=O)(=O)c1ccccc1 |  | 0.501 µM (active)

Row | SMILES | activity, negative = inhibition | AC50
67 | CCOC(=O)/C(=C/Nc1ccccc1)[N+](=O)[O-] |  | inactive
68 | COc1ccccc1OCCN1C(=O)S/C(=C\c2ccco2)C1=O |  | 14.1 µM (active)
69 | CCOC(=O)CSc1nnc(CNC(=O)c2ccc(OC)cc2)n1C1CCCCC1 |  | 2 µM (active)
70 | Cc1ccccc1-n1nc2c(c1NC(=O)c1ccc(S(=O)(=O)N(C)C)cc1)CSC2 |  | 14.1 µM (active)
71 | Cc1cc(C=O)c(C)n1-c1ccc(NC2CCCC2)c([N+](=O)[O-])c1 |  | 4.47 µM (active)
72 | COc1ccc2cc3cc(C(=O)NCCN4CCN(c5ccccc5F)CC4)oc3nc2c1 |  | 14.1 µM (active)
73 | Clc1ccc(CSc2ncnc3c2ncn3[C@@H]2CCCCO2)cc1 | 11.8% [at 11.4 µM] | 
74 | CS(=O)(=O)Nc1cccc(-c2cncnc2Nc2ccccc2)c1 |  | 0.501 µM (active)
75 | COc1ccc(/C=N\NC(=O)O)cc1 | -13.4% [at 11.4 µM] | 
76 | N[C@H](C(=O)O)c1cccc(O)c1 |  | inactive
77 | COC(=O)[C@@H]1C[C@H]1[C@@H](NC(=O)c1cccnc1)c1ccccc1 |  | 10 µM (active)
78 | COc1cc(OC)cc(C(=O)NC(=S)NCCc2ccccc2)c1 |  | 3.98 µM (active)
79 | C[C@]12CC[C@H]3c4ccc(OC[C@H]5CO5)cc4CC[C@H]3[C@H]1CC[C@@H]2O | 11.8% [at 11.4 µM] | 
80 | O=C1CC(c2ccc3c(c2)OCO3)Sc2nc3ccccc3n21 (stereo not drawn) |  | 2.51 µM (active)
81 | O=C(OCc1ccc(Cl)cc1Cl)c1cccnc1Cl |  | inactive
82 | CC(C)c1ccc(/C(C(=O)O)=C(\O)C(=O)O)cc1 | -12.9% [at 11.4 µM] | 
83 | NC1=NC2(CCCCCC2)n2c(nc3ccccc32)N1 |  | inactive
84 | COc1ccccc1-c1nccc(NC2CCNCC2)n1 |  | inactive
85 | O=C(O)C1=CCNCC1 |  | inactive
86 | COc1ccc(NC(=O)C2(c3ccc(NC(=O)c4ccc(OC(C)=O)cc4)cc3)CCCC2)cc1 |  | inactive
87 | Cc1cc(C)nc(NC(=O)c2cccc([N+](=O)[O-])c2C)n1 |  | inactive
88 | Cn1c(=O)c2[nH]c(COCc3nc4c([nH]3)c(=O)n(C)c(=O)n4C)nc2n(C)c1=O | -0.524% [at 11.4 µM] | 
